Assay outcomes as filed in PubChem.
Rows were chosen to be rich in hits. Some 6.5% of all compounds tested hit in one or more screens of this group.
Marburg entry inh – Marburg virus entry inhibition; 300,000 compounds, 1.8% hits; Potency, µM (top dose mostly 37.8 µM), for the others: top-dose activity change, negative = inhibition, hits mostly inhibitors; AID 540276; Marburg virus pseudotyped entry inhibition, cell reporter; calls by dose curve; tested in HEK293 cells; note: potency is the fitted concentration of half-maximal effect
Vaccinia mCherry – inhibitors of vaccinia virus infection (mCherry reporter signal); 310,000 compounds, 0.63% hits; Vaccinia virus mCherry reporter infection, fluorescence; Potency, µM (top dose mostly 36.5 µM), inactives show at the highest dose activity change, negative = inhibition, hits mostly inhibitors; calls by dose curve; tested in A549 cells; note: potency is the fitted concentration of half-maximal effect; nearly all actives have a fitted effect of over 35% in size
Lassa entry inh – inhibitors of Lassa virus binding or cell entry. 300,000 compounds, 1.2% hits. Potency, µM (doses to about 37.9 µM), inactives show at the top dose activity change, negative = inhibition, hits mostly inhibitors. Lassa virus pseudotype entry inhibition, cell reporter. AID 540256; calls by dose curve; tested in HEK293 cells; note: potency is the fitted concentration of half-maximal effect; nearly all actives have a fitted effect of over 50% in size
Vaccinia Venus – vaccinia inhibition (Venus reporter). 330,000 compounds, 0.46% hits. Potency, µM (doses to about 36.5 µM), for the others: at the top dose activity change, negative = inhibition, most hits filed as inhibitors. AID 720580. Vaccinia virus Venus reporter expression, fluorescence; calls by dose curve; tested in A549 cells; note: potency is the fitted concentration of half-maximal effect; nearly all actives have a fitted effect of over 30% in size
HCMV antiviral – inhibitors of human cytomegalovirus; activity change, negative = inhibition, % at 57.5 µM; HFF cells, HCMV-luciferase reporter, 72 h; hits give low values; 410,000 compounds, 4.5% hits; in the data active = activity change below about -60%; inconclusive = no clear call, values can overlap the other calls; inactive = above about -39%
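Human foreskin fibroblasts infected with luciferase-reporter HCMV at MOI 1 PFU/cell, compounds at two doses. Luciferase measured 72 h post infection; normalized to buffer-only basal and Salinomycin (10uM) controls.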
FMDV inh – antivirals against foot and mouth disease virus; AID 1159524; 410,000 compounds, 1.2% hits; Potency, µM (titrated, usually from 57.9 µM), inactives show at the highest dose activity change, negative = inhibition, most hits filed as inhibitors; FMDV antiviral cell-based qHTS; calls by dose curve; tested in HEK293T cells; note: read-out not given here; potency is the fitted concentration of half-maximal effect; nearly all actives have a fitted effect of over 45% in size
An asterisk follows results filed as active; i = inactive; u = inconclusive; x = no result shown; + = active, no number; ! = a repeat was not active; [ ] = another dose, or the depositor's remark. % is set by controls: 0 for no effect and ±100 for the full control effect.

SMILES	Marburg entry inh	Vaccinia mCherry	Lassa entry inh	Vaccinia Venus	HCMV antiviral	FMDV inh
CCC(C)(C)n1nnnc1C(c1cccnc1)N1CCN(c2cccc(C(F)(F)F)c2)CC1 (configuration not stated)	13µM*	x	u	x	30.3	-29.5%
Clc1ccc(CN2C3=NCCCN3c3ccccc32)cc1	u	x	-26.3%	-15.7%	-1.0	-25.6%
COc1cc(C)ccc1OCCSc1nc2ccc(NC(=O)c3ccco3)cc2s1	-16.3%[46.1 µM]	i	-18.7%[46.1 µM]	-19.6%	-61.4*	u
COc1ccccc1CNC(=O)CCc1c(C)nc2c(c(C)nn2-c2ccc(C)c(C)c2)c1C	-2.5%[46.1 µM]	-3.8%	-0.2%[46.1 µM]	-3.2%	-4.2	4.3%
CC1CC(C)CN(C(=O)/C=C/c2ccc([N+](=O)[O-])s2)C1 (configuration not stated)	x	u	x	u	-86.6*	u
CCN(CC)c1ccc(/C=C2\C(=O)N(c3nnc(C)c(=O)[nH]3)N=C2C)cc1	u	-3.0%	u	-13.9%	-21.8	28.2µM*
Cc1ccc(/C=C/C(=O)NC2=NCCS2)cc1	3.16µM*	-1.4%	1.58µM*	-20.6%	37.0	-37.9%
O=C(/C=C/c1ccc(N2CCCCC2)c([N+](=O)[O-])c1)c1ccc(S(=O)(=O)N2CCCC2)cc1	u	-3.9%	-4.9%	-11.5%	-12.3	20µM*
COc1ccc(CCNS(=O)(=O)c2ccc(F)c(C(=O)Nc3ccc(Cl)cc3)c2)cc1OC	x	-28.5%	u	u	-31.1	u
Cc1cc(NC(=O)c2ccc(Br)o2)ccc1NC(=O)c1ccco1	26.9%[46.1 µM]	-6.1%	19.7%[46.1 µM]	3.8%	-88.9*	22.6%
CN1CCN(c2nccc3[nH]c(-c4ccccc4Cl)nc23)CC1	x	x	x	x	-4.9	x
Cc1onc(-c2c(F)cccc2Cl)c1C(=O)Nc1sc2c(c1C(N)=O)CCC2	u	x	-27.6%	x	-74.2*	u
COc1ccc(/C=C2\SC(=S)N(CCCC(=O)N3CCOCC3)C2=O)cc1	u	u	-23.0%	u	u	-18.2%
COc1ccc(OC)c(NC(=O)CSc2c3c(nc4ccccc24)CCCC3)c1	9.7%[46.1 µM]	u	u	-19.6%	-26.9	u
C/C(=C\c1ccco1)CN1CCOc2ccc(C(C)(O)COc3ccccc3)cc2C1 (configuration not stated)	x	-10.6%	x	4.6%	x	-8.3%
COc1ccc(NC(=O)CCn2c(=O)c3cccn3c3cccnc32)c(OC)c1	x	-12.4%	5.0%[46.1 µM]	2.9%	u	-3.3%
COc1ccc(N(CC(=O)Nc2cc(C)on2)S(=O)(=O)c2ccc(Cl)cc2)cc1	0.4%[46.1 µM]	x	-15.6%	-12.0%	-0.7	-7.8%
CCOC(=O)C1(CCOc2ccccc2)CCN(Cc2ccc(C)s2)CC1	u	-7.3%	u	-7.1%	-82.0*	u
O=C1C(=O)c2ccccc2C([O-])=C1[n+]1ccccc1	x	x	x	x	-36.1	22.4µM*
Cc1cc(Nc2ccccc2Cl)c2ccccc2n1	u	-13.0%	u	-17.3%	-73.4*	u
O=C(Nc1ccc(-c2cn3ccccc3n2)cc1)c1cccs1	14.6µM*	-13.8%	u	-6.2%	-8.5	-16.6%
COc1ccc(NC(=O)c2sc3nc(C)c(C(=O)Nc4ccc(C)cc4C)c(-c4cccs4)c3c2N)cc1	-3.9%[46.1 µM]	-16.7%	8.8%[46.1 µM]	-13.5%	-11.4	-9.2%
CCOC(=O)c1c(C)[nH]c(CCC(=O)Nc2c(C)cccc2CC)c1C	x	-6.6%	-2.4%[46.1 µM]	-11.2%	9.1	-25.6%
O=[N+]([O-])c1cc2ccccc2c(O)c1O	x	u	x	1.0%	-100.3*	0.0%
CCOc1ccc(CCNC(=O)[C@@H](O)c2ccccc2)cc1	14.4%	x	x	x	x	x
SMILES	Marburg entry inh	Vaccinia mCherry	Lassa entry inh	Vaccinia Venus	HCMV antiviral	FMDV inh
COCc1c(C(=O)NC2CCCC2)cnn1-c1nccc(-c2cc(C)sc2C)n1	x	-11.3%	x	-6.2%	x	34.9%
COc1cccc(-c2ccc3ncnc(N4CCOCC4)c3c2)c1	x	x	x	x	x	-21.5%
CCOc1ccc2[nH]c(=O)c(CN(CCO)C3(c4nnnn4C4CCCCC4)CCCCC3)cc2c1	u	-9.6%	5.3%	-9.8%	-60.6*	u
CC(=C\c1ccccc1)/C=C1/SC(=S)N(CCCC(=O)O)C1=O	u	i	u	-5.4%	-82.0*	u
Cc1ccc(Nc2nc(-c3c(C)nc4ncccn34)cs2)cc1	u	u	u	u	8.0	u
COc1ccc(-c2noc(CNS(=O)(=O)c3ccc(NC(C)=O)cc3)n2)cc1	x	x	x	x	6.2	-28.9%
COc1cc([C@@H]2C(C#N)=C(N)Oc3cc(C)n(CCc4ccccc4)c(=O)c32)cc2c1OCO2	-22.5%	x	x	x	x	x
O=C(Cc1ccc(F)cc1)Nc1nccs1	x	x	x	x	3.0	30.7%
O=C(c1cccc(S(=O)(=O)NCc2ccccc2)c1)N1CCN(Cc2ccccc2)CC1	14.4%	x	-16.6%	-8.2%	-96.7*	-17.6%
Cc1cccc2cc(C#N)c(NCCNS(=O)(=O)c3ccccc3)nc12	u	-5.9%	-2.0%	-3.4%	-2.8	20.6%
COc1cccc(C2=CC(c3ccccc3O)NC(C)(C)N2)c1 (configuration not stated)	x	10.6%	x	-12.4%	x	x
COc1ccc(C2CC(=O)C(c3ccccc3OC)=CN2Cc2ccccc2)cc1 (configuration not stated)	x	x	x	x	27.4	x
CC(C)(C)n1nnnc1C(c1ccc(C(F)(F)F)cc1)N(Cc1ccccc1)Cc1ccco1 (configuration not stated)	u	x	u	-2.5%	-81.6*	u
Clc1ccc(C(c2ccc(Cl)cc2)C(Cl)(Cl)Cl)cc1	x	-17.0%	x	-20.9%	x	3.55µM*
O=C(Nc1ccc(N2CCN(C(=O)c3ccccc3)CC2)c(Cl)c1)c1ccc(Br)o1	u	x	20.6µM*	x	-67.5*	-26.9%
NC(=S)N/N=C/c1ccccc1OC(=O)c1cc2ccccc2oc1=O	x	x	x	x	+	19.2%
CCCCN(CC)CCCNC(=O)Cn1nc(CC)n2c(cc3sccc32)c1=O	-1.3%[46.1 µM]	-11.4%	x	-11.4%	-22.6	-8.3%
C=CC[n+]1c(-c2ccc(OCC)cc2)csc1NNC(=O)Nc1ccccc1	-7.1%	-19.2%	u	u	-87.9*	x
COc1cccc(CNC(=O)c2c(OC)cc(=O)n3c2CCN(C(=O)c2ccc(C)nc2)CC3)c1	x	i	x	0.0%	x	-11.9%
